“And” between values parts separate entries of the source, which are not always exact repeats. Equal values may be shown once. Results filed as inconclusive are left out. Where a call stands in place of a potency, no number is given. The source made the active and inactive calls. The call rests on the fitted dose curve; in most records, active means well fitted curve in the direction sought with a large enough effect in the repeat runs; inconclusive means weak or mixed curves; inactive means no such curve, though single readings can be large; an effect the other way counts as inactive or inconclusive.
Experiment: qHTS assay to identify small molecule agonists of the retinoic acid receptor (RAR) signaling pathway (AID 1159553); further: potency means the concentration at half of the fitted maximal effect
Conditions: C3RL4 RARE luciferase reporter, agonist, 6 h; series mostly up to 73.3 µM
Summary of the method: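 Compounds dissolved in DMSO were pinned onto C3RL4 cells seeded the previous day, and plates were held 6 hr at 37 C. RARE-driven luciferase output was then read by luminescence.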

SMILES | Potency
NC(N)=NC(N)=NCCc1ccccc1 | inactive
NC(=O)N1c2ccccc2C=Cc2ccccc21 | inactive
C=CCOC(=O)CC(C)C | inactive
Nc1ccc(N=Nc2ccccc2)c(N)n1 | 1.23 µM (active) and 969 nM (active) and 2.37 µM (active)
O=C1CCCCCN1 | inactive
CN(C)Cc1cc(CN(C)C)c(O)c(CN(C)C)c1 | inactive
C1CNCCN1 | inactive
OC[C@@H](O)[C@@H](O)[C@H](O)[C@H](O)CO | inactive
O=C1OC(c2ccc(O)cc2)(c2ccc(O)cc2)c2ccccc21 | inactive
C[C@]12CC[C@@H]3c4ccc(O)cc4C[C@@H](CCCCCCCCCS(=O)CCCC(F)(F)C(F)(F)F)[C@H]3[C@@H]1CC[C@@H]2O (stereo partly specified) | inactive

Experiment: qHTS assay to identify small molecule antagonists of the estrogen related receptor (ERR) signaling pathway - cell viability counter screen (AID 1224818);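 further: viability measured after 17.5 h of compound exposure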
Conditions: ERR reporter cell line viability counter screen; series mostly up to 46.1 µM
Summary of the method: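 Cytotoxicity check run alongside the ERR antagonist screen: cells exposed to test compounds 17.5 h at 37 C, viability taken as CellTiter-Fluor fluorescence intensity.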

SMILES | outcome
CC1=C(/C=C/C(C)=C/C=C/C(C)=C/C(=O)O)C(C)(C)CCC1 | inactive
COc1cc2c(c(OC)c1OC)-c1ccc(OC)c(=O)cc1[C@@H](NC(C)=O)CC2 | inactive
CCOC(=O)C(C)(C)Oc1ccc(Cl)cc1 | inactive
NC(=O)N1c2ccccc2C=Cc2ccccc21 | inactive
CCN(CC)CCOC(=O)c1ccc(N)cc1 | inactive
CC(=O)Oc1ccccc1C(=O)O | inactive
N[C@@H](Cc1c[nH]c2ccc(O)cc12)C(=O)O | inactive
COc1ccccc1O | inactive
C[C@]12CC[C@@H]3c4ccc(O)cc4CC[C@H]3[C@@H]1CCC2=O | inactive
C[C@]12CC[C@@H]3c4ccc(O)cc4C[C@@H](CCCCCCCCCS(=O)CCCC(F)(F)C(F)(F)F)[C@H]3[C@@H]1CC[C@@H]2O (stereo partly specified) | inactive

Experiment: qHTS assay to identify small molecule antagonists of the estrogen related receptor (ERR) signaling pathway (AID 1224819; further: nearly all actives have a fitted effect of over 50% in size; further: potency means the concentration at half of the fitted maximal effect)
Conditions: ERR reporter cell line, luciferase inhibition; series mostly up to 46.1 µM
Summary of the method: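 ERR reporter cells were plated at 2,000 cells/well and left 6 h at 37 C/5% CO2 before pin-tool transfer of compounds in DMSO. After 18 h at 37 C, One-Glo was added and luminescence was read 30 min later at room temperature.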

SMILES | Potency
CCOC(=O)C(C)(C)Oc1ccc(Cl)cc1 | inactive
CCN(CC)CCOC(=O)c1ccc(N)cc1 | inactive
C[C@]12CC[C@@H]3c4ccc(O)cc4C[C@@H](CCCCCCCCCS(=O)CCCC(F)(F)C(F)(F)F)[C@H]3[C@@H]1CC[C@@H]2O (stereo partly specified) | 7.22 µM (active)

Experiment: qHTS assay to identify small molecule agonists of the estrogen related receptor (ERR) signaling pathway (AID 1224820)
Conditions: ERR reporter cell line, luciferase agonist mode; series mostly up to 46.1 µM
Summary of the method: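 After 6 h plating (2,000 cells/well) and 18 h compound treatment at 37 C, ERR cells were lysed with One-Glo and luminescence read after 30 min at room temperature.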

SMILES | outcome
CCOC(=O)C(C)(C)Oc1ccc(Cl)cc1 | inactive
CCN(CC)CCOC(=O)c1ccc(N)cc1 | inactive
C[C@]12CC[C@@H]3c4ccc(O)cc4C[C@@H](CCCCCCCCCS(=O)CCCC(F)(F)C(F)(F)F)[C@H]3[C@@H]1CC[C@@H]2O (stereo partly specified) | inactive
